Results filed as inconclusive are left out. Activity calls are given as the source filed them. Calls come from the whole dose curve; as a rule, active = well fitted cell-killing curve with a large enough effect; inconclusive = small, poorly fitted or top-dose-only effect, or effect the other way; inactive = flat fitted curve, though single readings scatter. Where a SMILES comes first, the peptide text is derived from it. [ ]: non-standard residue; d: D form. ξ: configuration not given here. ξLac(3-iPr) = CC(C)CC(O)C(=O)O; NMeV = CN[CH](C(=O)O)C(C)C; βAla = NCCC(=O)O
Assays:
Test in all cases: Primary qHTS to identify gynecologic anti-cancer compounds using libraries of approved drugs and bioactive compounds (AID 1345084); note: nearly all actives have a fitted effect of over 55% in size
Conditions in all cases: Gynecologic cancer cell panel viability, ATPlite luminescence, 48 h; series mostly up to 57.5 µM
JEG-3 = test system: JEG-3
Outline: (§1)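 Five-point cytotoxicity, 48 h drug exposure at 37 C, 5% CO2, on cells seeded 16 h beforehand. ATP content read by ATPlite luminescence.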

OV90 = test system: OV90
Outline: as §1

PA-1 = test system: PA-1
Outline: as §1

SKOV3 = test system: SKOV3
Outline: as §1

Tov-21-G = test system: Tov-21-G
Outline: as §1

Tov112D = test system: Tov112D
Outline: as §1
% is set by controls: 0 for no effect and ±100 for the full control effect.

C[C@H]1CC[C@@H]2N(C1)C[C@@H]1[C@H]([C@@H](O)[C@H](O)[C@]3(O)[C@H]1C[C@@]14OC5(O)[C@@H](C[C@@H](O)[C@@H]31)[C@]4(C)CC[C@@H]5O)[C@]2(C)O
inactive: Potency (JEG-3) | Potency (OV90) | Potency (PA-1) | Potency (SKOV3) | Potency (Tov-21-G) | Potency (Tov112D)

O=C(NCc1cccc(O)c1)Nc1nc(-c2ccncc2)cs1
inactive: Potency (JEG-3) | Potency (OV90) | Potency (PA-1) | Potency (SKOV3) | Potency (Tov-21-G) | Potency (Tov112D)

COCCOc1ccc(N2CCN(CCn3ncc4c3nc(N)n3nc(-c5ccco5)nc43)CC2)cc1
inactive: Potency (JEG-3) | Potency (OV90) | Potency (PA-1) | Potency (SKOV3) | Potency (Tov-21-G) | Potency (Tov112D)

NC1CCCCN(c2c(F)cc3c(=O)c(C(=O)O)cn(C4CC4)c3c2Cl)C1 (stereo unspecified)
inactive: Potency (JEG-3) | Potency (OV90) | Potency (PA-1) | Potency (SKOV3) | Potency (Tov-21-G) | Potency (Tov112D)

CC1CCC2(C(=O)O)CCC3(C)C(=CCC4C5(C)CCC(OC(=O)/C=C/c6ccccc6)C(C)(C)C5CCC43C)C2C1C (stereo unspecified)
inactive: Potency (JEG-3) | Potency (OV90) | Potency (PA-1) | Potency (SKOV3) | Potency (Tov-21-G) | Potency (Tov112D)

O=C(OC1C=C(CO)C2C(OC3OC(CO)C(O)C(O)C3O)OC=CC12)c1ccc(O)cc1 (stereo unspecified)
inactive: Potency (JEG-3) | Potency (OV90) | Potency (PA-1) | Potency (SKOV3) | Potency (Tov-21-G) | Potency (Tov112D)

O=C(OC[C@H]1O[C@H](O[C@]2(CO)O[C@H](CO)[C@@H](O)[C@@H]2O)[C@H](O)[C@@H](O)[C@@H]1O)c1ccccc1
inactive: Potency (JEG-3) | Potency (OV90) | Potency (PA-1) | Potency (SKOV3) | Potency (Tov-21-G) | Potency (Tov112D)

C[C@H](C(=O)NC1CCCC1)N(C(=O)Cn1nnc(-c2ccc3c(c2)OCO3)n1)C1CCCCC1
inactive: Potency (JEG-3) | Potency (OV90) | Potency (PA-1) | Potency (SKOV3) | Potency (Tov-21-G) | Potency (Tov112D)

C[C@@H]1O[C@@H](O[C@H]2[C@H](O)[C@@H](O[C@@H]3O[C@H](CO)[C@@H](O)[C@H](O[C@@H]4O[C@H](CO)[C@@H](O)[C@H](O)[C@H]4O)[C@H]3O)[C@H](O[C@H]3CC[C@@]4(C)C(=CC[C@@H]5C4CC[C@@]4(C)C5C[C@@H]5OC6(CC[C@@](C)(CO[C@@H]7O[C@H](CO)[C@@H](O)[C@H](O)[C@H]7O)O6)[C@@H](C)[C@@H]54)C3)O[C@@H]2CO)[C@H](O)[C@H](O)[C@H]1O (stereo partly specified)
inactive: activity change, negative = cytotoxicity (JEG-3) -5.56% [at 6.55 µM] | activity change, negative = cytotoxicity (OV90) 1.28% [at 6.55 µM] | activity change, negative = cytotoxicity (PA-1) -4.89% [at 6.55 µM] | activity change, negative = cytotoxicity (SKOV3) 5.85% [at 6.55 µM] | activity change, negative = cytotoxicity (Tov-21-G) -2.15% [at 6.55 µM] | activity change, negative = cytotoxicity (Tov112D) -2.67% [at 6.55 µM]

C[C@H]1O[C@@H](O[C@H]2CC[C@@]3(C)C(CC[C@]4(C)C3CC=C3C5CC(C)(C)CC[C@]5(C(=O)O)CC[C@]34C(=O)O)C2(C)C)[C@H](O)[C@@H](O)[C@@H]1O (stereo partly specified)
inactive: Potency (JEG-3) | Potency (OV90) | Potency (PA-1) | Potency (SKOV3) | Potency (Tov-21-G) | Potency (Tov112D)

CC(=O)O[C@@H]1C[C@@H](OC(C)=O)C(C)(C)/C=C/[C@H](C)[C@H](OC(C)=O)[C@@]2(O)C[C@H](C)[C@H](OC(=O)c3ccccc3)[C@@H]2/C=C/1C
inactive: Potency (JEG-3) | Potency (OV90) | Potency (PA-1) | Potency (SKOV3) | Potency (Tov-21-G) | Potency (Tov112D)

COc1cccc2cc3c(c(O[C@@H]4O[C@H](CO[C@@H]5O[C@H](CO)[C@@H](O)[C@H](O)[C@H]5O)[C@@H](O)[C@H](O)[C@H]4O)c12)C(C)OC3=O (stereo partly specified)
inactive: Potency (JEG-3) | Potency (OV90) | Potency (PA-1) | Potency (SKOV3) | Potency (Tov-21-G) | Potency (Tov112D)

CN1CCc2nc(C(=O)N[C@@H]3C[C@@H](C(=O)N(C)C)CC[C@@H]3NC(=O)C(=O)Nc3ccc(Cl)cn3)sc2C1
inactive: Potency (JEG-3) | Potency (OV90) | Potency (PA-1) | Potency (SKOV3) | Potency (Tov-21-G) | Potency (Tov112D)

CC(C)CC1OC(=O)C2CCCN2C(=O)CCNC(=O)C(Cc2ccccc2)NC(=O)C(C(C)C)N(C)C(=O)C(C(C)C)N(C)C1=O (stereo unspecified) (cyclo([ξLac(3-iPr)][NMeV][NMeV]F[βAla]P); configuration not given here)
inactive: Potency (JEG-3) | Potency (OV90) | Potency (PA-1) | Potency (SKOV3) | Potency (Tov-21-G) | Potency (Tov112D)

COC(=O)C1=CO[C@@H](O[C@@H]2O[C@H](CO)[C@@H](O)[C@H](O)[C@H]2O)C2C1C(=O)C[C@H]2C (stereo partly specified)
inactive: Potency (JEG-3) | Potency (OV90) | Potency (PA-1) | Potency (SKOV3) | Potency (Tov-21-G) | Potency (Tov112D)

COc1cc(N)c(Cl)cc1C(=O)NC[C@@H]1CCN2CCC[C@@H]12
inactive: Potency (JEG-3) | Potency (OV90) | Potency (PA-1) | Potency (SKOV3) | Potency (Tov-21-G) | Potency (Tov112D)

O=C(O)c1ccc(OC2OC(CO)C(O)C(O)C2O)cc1 (stereo unspecified)
inactive: Potency (JEG-3) | Potency (OV90) | Potency (PA-1) | Potency (SKOV3) | Potency (Tov-21-G) | Potency (Tov112D)

Cc1ccc(-c2c(C(=O)CF)n(CCCO)c3ncnc(N)c23)cc1
inactive: Potency (JEG-3) | Potency (OV90) | Potency (PA-1) | Potency (SKOV3) | Potency (Tov-21-G) | Potency (Tov112D)

C[C@@H]1C(=O)O[C@H](C)[C@H]1CC(=O)[C@](C)(O)[C@H]1CC[C@@]2(O)C3=CC(=O)[C@@H]4C[C@@H](O)[C@@H](O)C[C@]4(C)C3CC[C@]12C (stereo partly specified)
inactive: Potency (JEG-3) | Potency (OV90) | Potency (PA-1) | Potency (SKOV3) | Potency (Tov-21-G) | Potency (Tov112D)

C=C(C)C1CCC(C)C12CC(O)C1(C)OC1C2OC(=O)C(N)CCC(=O)O (stereo unspecified)
inactive: Potency (JEG-3) | Potency (OV90) | Potency (PA-1) | Potency (SKOV3) | Potency (Tov-21-G) | Potency (Tov112D)

CC1OC(O[C@H]2CC[C@@]3(C)C(CC[C@]4(C)C3CC=C3C5CC(C)(C)CC[C@]5(C(=O)OC5OC(CO)C(OC6OC(COC7OCC(O)C(O)C7O)C(O)C(O)C6O)C(O)C5O)CC[C@]34C)C2(C)C)C(O)C(O)C1OC1OCC(OC2OCC(O)C(O)C2O)C(O)C1O (stereo partly specified)
inactive: activity change, negative = cytotoxicity (JEG-3) 7.58% [at 6.55 µM] | activity change, negative = cytotoxicity (OV90) 5.67% [at 6.55 µM] | activity change, negative = cytotoxicity (PA-1) -4.41% [at 6.55 µM] | activity change, negative = cytotoxicity (SKOV3) 5.68% [at 6.55 µM] | activity change, negative = cytotoxicity (Tov-21-G) -0.908% [at 6.55 µM] | activity change, negative = cytotoxicity (Tov112D) -13.2% [at 6.55 µM]

Source: PubChem BioAssay (NCATS)
